Values joined by “and” are separate entries in the source; they are usually repeats but may differ in a detail not shown here. Equal values may be shown once. The panel holds about 83,000 compounds, 20% with a hit somewhere; the sample as a whole holds those more often.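 How to read the values: 0–100, growth inhibition (40 = 60% inhibited); 0, no net growth; -100 to 0, cell death (-40 = 40% of starting cells died; -100 = all dead).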 Active and inactive are the calls of the source. The calls were made as follows: active = growth percent below 10; inactive = the rest.
Tests used:
Experiment in all cases: NCI-60 one-dose screen, 48 h (100 = growth as untreated, 0 = no growth, -100 = all killed)
Conditions in all cases: 10 µM unless noted
SR leukemia = tested on: SR leukemia
RPMI-8226 leukemia = tested on: RPMI-8226 leukemia
OVCAR-8 ovarian = tested on: OVCAR-8 ovarian
OVCAR-5 ovarian = tested on: OVCAR-5 ovarian
OVCAR-4 ovarian = tested on: OVCAR-4 ovarian
SK-OV-3 ovarian = tested on: SK-OV-3 ovarian
IGROV1 ovarian = tested on: IGROV1 ovarian
OVCAR-3 ovarian = tested on: OVCAR-3 ovarian
HS 578T breast = tested on: HS 578T breast
NCI/ADR-RES ovarian = tested on: NCI/ADR-RES ovarian
BT-549 breast = tested on: BT-549 breast
MDA-MB-435 melanoma = tested on: MDA-MB-435 melanoma
SW-620 colon = tested on: SW-620 colon
MCF7 breast = tested on: MCF7 breast
HCT-116 colon = tested on: HCT-116 colon
HCC-2998 colon = tested on: HCC-2998 colon
KM12 colon = tested on: KM12 colon
T-47D breast = tested on: T-47D breast

| Structure (SMILES) | growth (SR leukemia) | growth (RPMI-8226 leukemia) | growth (OVCAR-8 ovarian) | growth (OVCAR-5 ovarian) | growth (OVCAR-4 ovarian) | growth (SK-OV-3 ovarian) | growth (IGROV1 ovarian) | growth (OVCAR-3 ovarian) | growth (HS 578T breast) | growth (NCI/ADR-RES ovarian) | growth (BT-549 breast) | growth (MDA-MB-435 melanoma) | growth (SW-620 colon) | growth (MCF7 breast) | growth (HCT-116 colon) | growth (HCC-2998 colon) | growth (KM12 colon) | growth (T-47D breast) |
| --- | --- | --- | --- | --- | --- | --- | --- | --- | --- | --- | --- | --- | --- | --- | --- | --- | --- | --- |
| CC1CCCc2sc3nc(NNC(=O)c4cnccn4)n(-c4ccccc4)c(=O)c3c21 (configuration not stated) | 1.65% (active) and 26.4% (inactive) | 24.4% (inactive) and 11.4% (inactive) | 12% (inactive) and 9.28% (active) | 29.6% (inactive) and 36.6% (inactive) | -3.93% (active) and -20.4% (active) | 17% (inactive) and -9.04% (active) | 16.9% (inactive) and 14.1% (inactive) | 0.919% (active) and -3.1% (active) | 49.1% (inactive) and 38.1% (inactive) | 3.02% (active) and 5.41% (active) | 12.8% (inactive) | 27.9% (inactive) and 21.5% (inactive) | 23.7% (inactive) and 19.7% (inactive) | 6.57% (active) and 0.695% (active) | 7.09% (active) and -13.3% (active) | 34.2% (inactive) and 40.9% (inactive) | 20% (inactive) and 19.2% (inactive) | – |
| N#C/C(=C1C=C/C(=N/O)C(Br)=C/1)c1ccccc1 | 7.83% (active) | 6.28% (active) | 1.66% (active) | 52.2% (inactive) | 42.1% (inactive) | 29.1% (inactive) | 4.78% (active) | -3.84% (active) | 42.6% (inactive) | – | 36.2% (inactive) | -64.5% (active) | 12.7% (inactive) | 18.2% (inactive) | -14.7% (active) | 58.3% (inactive) | -32.6% (active) | 37.1% (inactive) |
| CCOc1ccc2c(S(=O)(=O)O)cccc2c1[N+](=O)[O-] | 100% (inactive) and 94.2% (inactive) | 98.1% (inactive) and 95.9% (inactive) | 104% (inactive) and 97.6% (inactive) | 102% (inactive) and 112% (inactive) | 123% (inactive) and 109% (inactive) | 102% (inactive) and 106% (inactive) | 96.3% (inactive) and 114% (inactive) | 107% (inactive) and 112% (inactive) | 102% (inactive) and 94.5% (inactive) | – | 119% (inactive) and 103% (inactive) | 108% (inactive) and 106% (inactive) | 107% (inactive) and 98.2% (inactive) | 107% (inactive) and 104% (inactive) | 101% (inactive) | 109% (inactive) | 98.1% (inactive) and 103% (inactive) | – |
| CC(C)Oc1ccc2cc(-c3nn(CC4CCNCC4)c4ncnc(N)c34)ccc2c1 | 18.3% (inactive) and -42.2% (active) | 46.6% (inactive) and -53.2% (active) | 90.8% (inactive) and 38.9% (inactive) | 80.1% (inactive) and 40.2% (inactive) | 100% (inactive) and 30.9% (inactive) | 75.8% (inactive) and 13.3% (inactive) | 92.1% (inactive) and 42.4% (inactive) | 92.2% (inactive) and 33.9% (inactive) | 75.7% (inactive) and -8.78% (active) | 94.7% (inactive) and 64.2% (inactive) | 73.2% (inactive) and -5.14% (active) | 92.1% (inactive) and -86.6% (active) | 91.7% (inactive) and 1.44% (active) | – | 50.4% (inactive) and 9.14% (active) | 77.7% (inactive) and -13.5% (active) | 86.4% (inactive) and 22.4% (inactive) | – |
| CCC(O)c1ccccc1 (configuration not stated) | 100% (inactive) and 94.1% (inactive) | 192% (inactive) | 101% (inactive) and 96.1% (inactive) | 106% (inactive) and 108% (inactive) | 103% (inactive) and 107% (inactive) | 121% (inactive) and 105% (inactive) | 109% (inactive) and 108% (inactive) | 112% (inactive) and 109% (inactive) | 81.8% (inactive) and 93.6% (inactive) | – | 133% (inactive) | 89.8% (inactive) and 107% (inactive) | 109% (inactive) and 104% (inactive) | 103% (inactive) and 95.6% (inactive) | 86.7% (inactive) and 108% (inactive) | -87.7% (active) | 116% (inactive) and 108% (inactive) | 106% (inactive) and 102% (inactive) |
| COc1cc(/C=N/Nc2nc3c([nH]2)c(=O)n(C)c(=O)n3C)ccc1O | 89% (inactive) and 85.3% (inactive) | 98.3% (inactive) and 103% (inactive) | 103% (inactive) and 108% (inactive) | 107% (inactive) and 111% (inactive) | 108% (inactive) | 104% (inactive) and 109% (inactive) | 110% (inactive) and 124% (inactive) | 122% (inactive) and 110% (inactive) | 118% (inactive) and 103% (inactive) | – | 103% (inactive) and 112% (inactive) | 104% (inactive) and 116% (inactive) | 105% (inactive) and 110% (inactive) | 97% (inactive) and 95.2% (inactive) | 100% (inactive) and 108% (inactive) | 102% (inactive) and 124% (inactive) | 67.6% (inactive) and 79.4% (inactive) | 93% (inactive) and 102% (inactive) |
| O=C(Nc1ccc(Cl)cc1)c1cc2ccccc2cc1O | 15.8% (inactive) and -13.9% (active) | -10.7% (active) and -29% (active) | 26.1% (inactive) and -5.89% (active) | 78.8% (inactive) and 42.7% (inactive) | 34.5% (inactive) and 20.9% (inactive) | 18.9% (inactive) | 23.3% (inactive) and 21.8% (inactive) | 14.4% (inactive) and 5.62% (active) | 15.8% (inactive) and 4.92% (active) | 12.5% (inactive) and 6.49% (active) | 23.3% (inactive) | 39.2% (inactive) and 25.9% (inactive) | 13.3% (inactive) and 5.94% (active) | 12% (inactive) and -0.605% (active) | 18.9% (inactive) and -44.3% (active) | – | 8.59% (active) and 2.94% (active) | – |
| CN1CCN(Cc2occc(=O)c2O)CCN(C)CCN(Cc2occc(=O)c2O)CC1 | 79.5% (inactive) and 31.1% (inactive) | 97.2% (inactive) and 29.5% (inactive) | 98.8% (inactive) and 64.2% (inactive) | 104% (inactive) and 72.1% (inactive) | 102% (inactive) and 77% (inactive) | 91% (inactive) and 49.5% (inactive) | – | 117% (inactive) and 28.6% (inactive) | 90.4% (inactive) and 84.2% (inactive) | 105% (inactive) and 78.7% (inactive) | 97.1% (inactive) and 84% (inactive) | 108% (inactive) and 47.3% (inactive) | 113% (inactive) and 15.6% (inactive) | 91.6% (inactive) and 24.9% (inactive) | 100% (inactive) and 10.6% (inactive) | 112% (inactive) and 47.5% (inactive) | 109% (inactive) and 28.9% (inactive) | 93.8% (inactive) and 77.4% (inactive) |
| CCCCCCCCCCCCCCCCOc1ccc(C)cc1 | 97.9% (inactive) | 118% (inactive) | 106% (inactive) | 99.9% (inactive) | 99.8% (inactive) | 108% (inactive) | 127% (inactive) | 108% (inactive) | 110% (inactive) | 103% (inactive) | 112% (inactive) | 111% (inactive) | 101% (inactive) | 102% (inactive) | 108% (inactive) | 105% (inactive) | 108% (inactive) | – |
| CCCCOc1cc(C(=O)NCCN(CC)CC)c2ccccc2n1 | 101% (inactive) and 93% (inactive) | 85.4% (inactive) and 93.6% (inactive) | 92.9% (inactive) and 81.8% (inactive) | 91.4% (inactive) and 97.6% (inactive) | 94.2% (inactive) and 101% (inactive) | 112% (inactive) and 92.8% (inactive) | – | 114% (inactive) and 101% (inactive) | 92.3% (inactive) and 128% (inactive) | 92.2% (inactive) and 99.3% (inactive) | 93.4% (inactive) and 98.5% (inactive) | 88.9% (inactive) and 98.1% (inactive) | 105% (inactive) and 97.7% (inactive) | 93.3% (inactive) and 95% (inactive) | 91% (inactive) and 105% (inactive) | 96% (inactive) and 92.2% (inactive) | 101% (inactive) and 110% (inactive) | 82.9% (inactive) and 92.4% (inactive) |
